# Laboratory results taken from PubChem BioAssay AID624040 (The Scripps Research Institute Molecular Screening Center, 2012).
# “And” between values parts separate entries of the source, which are not always exact repeats. Equal entries are not always repeated. Hit rate of the full screen: of about 360,000 compounds, about 2,100 (0.58%) were called active.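 How the source made its calls: active means inhibition above a per-plate cutoff, the mean of that plate's test compounds plus 3 SD (cut at about 27% in these data); inactive means the rest.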 The full list was thinned out, with actives kept by preference.
# Molecular target: Muscarinic acetylcholine receptor M5 (Homo sapiens) (UniProt P08912)
# Experiment: human M5 muscarinic receptor antagonists, primary screen, CHO cells, Fluo-8 calcium fluorescence (AID 624040);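 further: 0% = acetylcholine EC80 with DMSO and 100% = DMSO without agonist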
# Settings: CHO-hM5 cells, ACh EC80, at 3 µM, active compounds read high
# Chain of Muscarinic acetylcholine receptor M5 (Homo sapiens) (P08912 whole entry, looked up): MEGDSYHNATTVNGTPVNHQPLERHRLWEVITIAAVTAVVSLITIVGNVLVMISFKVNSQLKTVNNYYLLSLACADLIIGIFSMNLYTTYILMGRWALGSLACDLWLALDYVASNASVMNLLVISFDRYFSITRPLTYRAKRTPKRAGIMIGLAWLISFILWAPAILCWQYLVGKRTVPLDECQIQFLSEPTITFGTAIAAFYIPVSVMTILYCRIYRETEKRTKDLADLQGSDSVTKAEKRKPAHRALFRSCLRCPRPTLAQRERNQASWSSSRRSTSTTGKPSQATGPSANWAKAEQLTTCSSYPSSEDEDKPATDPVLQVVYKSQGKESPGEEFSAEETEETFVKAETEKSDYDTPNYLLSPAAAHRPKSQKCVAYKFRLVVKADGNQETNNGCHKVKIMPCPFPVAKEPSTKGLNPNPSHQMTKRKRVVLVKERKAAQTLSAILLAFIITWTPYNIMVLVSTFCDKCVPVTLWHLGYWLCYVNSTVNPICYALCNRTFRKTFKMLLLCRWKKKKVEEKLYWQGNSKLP
row,SMILES,inhibition
1,COc1ccc(-c2cc3nc(C)c(CCC(=O)NC(C)CCc4ccco4)c(C)n3n2)c(OC)c1 (stereo unspecified),-13.5% (inactive)
2,Cc1cc(C)c(S(=O)(=O)N2CCCC2CNC(=O)c2ccc3c(c2)OCO3)c(C)c1 (stereo unspecified),10.3% (inactive)
3,COc1ccc2[nH]c(=O)c(CN(Cc3cccnc3)S(=O)(=O)c3ccccc3F)cc2c1,27.3% (active)
4,Cc1csc(NC(=O)CSc2ccc(-c3ccc(F)cc3)nn2)n1,6.55% (inactive)
5,COc1cccc(-n2c(N)cc(=O)nc2SCC(=O)Nc2cc(C)on2)c1,-11.3% (inactive)
6,O=C(Cc1ccc(Cl)c(Cl)c1)Nc1ccc(SC(F)F)cc1,33.6% (active)
7,CCN(CC)S(=O)(=O)c1ccc(N(C)Cc2cccc(OC)c2OC)nc1,22.7% (inactive)
8,O=C(NC1=CC(=O)c2ccccc2C1=O)c1ccccc1,36.2% (active)
9,C/C(=N\NC(=O)c1cccc([N+](=O)[O-])c1)c1cccnc1,0.74% (inactive)
10,O=C(COc1ccc(F)cc1Br)NCC1COc2ccccc2O1 (stereo unspecified),-3.52% (inactive)
11,Nc1c(Cl)cc(-c2csc(N3CCCC3c3nc4cc(Cl)c(Cl)cc4n3CCOCCO)n2)cc1Cl (stereo unspecified),15.2% (inactive)
12,CCN(C(=O)CSc1nc2ccccc2n1CC)C1CCS(=O)(=O)C1 (stereo unspecified),-0.58% (inactive)
13,Fc1ccc(COc2cccc(-c3n[nH]c(=S)o3)c2)cc1,8.85% (inactive)
14,O=C(CSc1nc(-c2ccccc2)cs1)Nc1cccc([N+](=O)[O-])c1,14.8% (inactive)
15,Cc1cc2cc(CNC(=O)c3ccc(S(=O)(=O)N4CCOCC4)cc3)ccc2[nH]1,13.1% (inactive)
16,CCN1CCC(O)(/C=C/c2ccc(C)cc2)C(C(=O)/C=C/c2ccc(C)cc2)C1 (stereo unspecified),5.72% (inactive)
17,Cc1cccc2cc3c(N)c(C(=O)N4CCCc5ccccc54)sc3nc12,28.3% (active)
18,CCOc1ccc2[nH]c(=O)c(CN(CCCO)S(=O)(=O)c3ccc(F)cc3)cc2c1,11.3% (inactive)

row,SMILES,inhibition
1,Cc1ccc(N2C(=O)C3C(c4ccccc4)(C2=O)C3(c2ccccc2)c2ccccc2)cc1 (stereo unspecified),15.6% (inactive)
2,Cc1nc(CN(C)C(=O)CC2C(=O)NCCN2Cc2ccc(F)cc2)cs1 (stereo unspecified),-22.7% (inactive)
3,CCc1noc(C)c1C(=O)Oc1ccc(N(C)S(=O)(=O)c2ccc(C)c(C)c2)cc1,11.9% (inactive)
4,CCN(CC)CCCC(C)n1c2nc(=O)[nH]c(=O)c-2nc2cc(Cl)ccc21 (stereo unspecified),41.2% (active)
5,CCOc1ccccc1NC(=S)N1CCN(c2cccc(C)c2C)CC1,-0.84% (inactive)
6,CC(C)C(=O)N1CCN(CCN=CC2=C(O)CC(c3ccco3)CC2=O)CC1 (stereo unspecified),-10.8% (inactive) and 8.17% (inactive)
7,CC(C)CN(C(=O)Cn1c(=O)cnc2ccccc21)C1CCS(=O)(=O)C1 (stereo unspecified),99.6% (active)
8,CC(C)C(=O)Nc1nnc(Sc2ccc(N(C)C)cc2)s1,-0.86% (inactive)
9,COc1ccc(OCCCCN2CCC(C)CC2)cc1,5.32% (inactive)
10,CCn1c(N)c(Br)c(=O)[nH]c1=O,-11.1% (inactive)
11,Cc1cc(NS(=O)(=O)c2ccc(NC(=O)c3cccc(OC(F)F)c3)cc2)nc(C)n1,-2.8% (inactive)
12,CCCCN1C(N)=NC[C@@H]1CC1CCCCC1,0.65% (inactive)
13,CCC(=O)c1ccc(N2CCN(C(=O)c3cc([N+](=O)[O-])ccc3F)CC2)c(F)c1,17.6% (inactive)
14,O=C(CNC1CCCCC1)NCC1(c2ccccc2)CCCC1,27.1% (active)
15,Cc1sc(NC(=O)C2C3CCC(O3)C2C(=O)O)c(C(=O)OC(C)C)c1-c1ccc(Cl)cc1 (stereo unspecified),-0.97% (inactive)
16,Cc1cc(Br)ccc1NC(=O)c1cnc(N2CCN(c3ccccn3)CC2)c2ccccc12,27.7% (active)
17,Cc1cccc(NS(=O)(=O)c2ccc(C)c(C(=O)NCC(c3ccccc3)N(C)C)c2)c1 (stereo unspecified),5.12% (inactive)
18,O=C(COc1ncnc2ccccc12)NC(=O)NCc1ccccc1,6.01% (inactive)
